# Results filed as inconclusive are left out. A call without a number means that no potency is given here. The source made the active and inactive calls. Unless noted, calls follow the shape of the dose curve; as a rule, active = well fitted curve in the direction sought with a large enough effect; inconclusive = small, poorly fitted or top-dose-only effect, or another doubt; inactive = no such curve, though single readings can be large; an effect the other way counts as inactive or inconclusive.
# Experiments:
# [1] = Primary qHTS for inhibitors of SARS-S pseudo-typed particle cell entry (AID 1479145; calls by dose curve; also: series mostly up to about 57 µM; nearly all actives have a fitted effect of over 45% in size)
# [2] = Primary qHTS for inhibitors of MERS-S pseudo-typed particle cell entry (AID 1479149; calls by dose curve; also: nearly all actives have a fitted effect of over 60% in size)
# [3] = molecular target: Vitamin D3 receptor (Homo sapiens) (UniProt P11473); experiment: qHTS assay for small molecule antagonists of vitamin D receptor signaling (AID 588541; calls by dose curve;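 also: receptor activated by calcitriol during compound treatment; series mostly up to about 77 µM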)
# Chain of Vitamin D3 receptor (Homo sapiens) (P11473 whole entry, looked up): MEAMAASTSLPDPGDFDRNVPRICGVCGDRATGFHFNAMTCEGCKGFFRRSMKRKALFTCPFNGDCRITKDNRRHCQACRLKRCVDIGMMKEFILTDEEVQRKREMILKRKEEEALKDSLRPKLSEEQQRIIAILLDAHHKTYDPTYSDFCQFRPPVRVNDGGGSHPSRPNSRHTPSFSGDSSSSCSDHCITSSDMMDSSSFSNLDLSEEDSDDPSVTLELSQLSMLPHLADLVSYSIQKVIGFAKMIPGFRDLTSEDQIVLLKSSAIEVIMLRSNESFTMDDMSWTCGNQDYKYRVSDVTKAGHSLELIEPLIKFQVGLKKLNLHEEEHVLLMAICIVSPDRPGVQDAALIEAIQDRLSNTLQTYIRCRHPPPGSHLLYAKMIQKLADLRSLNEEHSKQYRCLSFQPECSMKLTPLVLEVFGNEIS
# Outline: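 VDR-UAS-bla HEK293T cells in 2% charcoal-stripped FBS were stimulated with 1-alpha,25-dihydroxyvitamin D3 (3 nM final) plus compound for 16 h at 37 C. The beta-lactamase CCF4 readout was normalized to 50 nM agonist and DMSO, and Hill fits gave IC50.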
# [4] = qHTS assay for small molecule agonists of retinoid X receptor alpha signaling (AID 588544; calls by dose curve); conditions: HEK293T RXRa-UAS-bla, beta-lactamase reporter, 18 h; 530 nm emission
# [5] = molecular target: Retinoic acid receptor RXR-alpha (Homo sapiens) (UniProt P19793); experiment: as above
# Chain of Retinoic acid receptor RXR-alpha (Homo sapiens) (P19793 whole entry, looked up): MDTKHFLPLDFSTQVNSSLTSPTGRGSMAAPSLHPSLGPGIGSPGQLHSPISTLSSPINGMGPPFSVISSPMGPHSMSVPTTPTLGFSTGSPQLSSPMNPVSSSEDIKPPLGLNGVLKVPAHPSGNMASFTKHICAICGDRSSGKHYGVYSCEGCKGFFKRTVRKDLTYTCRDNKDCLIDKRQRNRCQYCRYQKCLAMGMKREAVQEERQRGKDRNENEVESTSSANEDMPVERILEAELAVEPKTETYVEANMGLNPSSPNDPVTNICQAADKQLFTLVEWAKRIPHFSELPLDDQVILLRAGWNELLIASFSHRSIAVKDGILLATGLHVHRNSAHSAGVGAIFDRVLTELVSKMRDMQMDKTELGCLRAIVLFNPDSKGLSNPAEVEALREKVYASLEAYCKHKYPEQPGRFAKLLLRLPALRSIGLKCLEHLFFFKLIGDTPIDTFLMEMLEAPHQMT
# [6] = Confirmatory screen GU Rhodamine qHTS for Zika virus inhibitors qHTS (AID 1347157); also: potency is read from the fitted curve at half-maximal effect; nearly all actives have a fitted effect of over 70% in size
# Outline: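 Compounds, tested up to 114 microM, were incubated for 15 minutes with 25 nM unlinked NS2B-NS3 protease at pH 8.0. Cleavage of 1.5 microM Rhodamine110 substrate was then followed by fluorescence for 15 minutes.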
# [7] = KB-8-5-11 Cancer Cell Toxicity qHTS against the NCATS CANVASS Library (AID 1347364); also: nearly all actives have a fitted effect of over 75% in size; also: potency is read from the fitted curve at half-maximal effect
# Outline: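 Natural products were titrated in 11 points onto KB-8-5-11 cells, 500 per well, and cytotoxicity was scored from CellTiter-Glo luminescence after 72 hr culture.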
# [8] = KB-3-1 Cancer Cell Toxicity qHTS against the NCATS CANVASS Library (AID 1347366); also: nearly all actives have a fitted effect of over 75% in size; also: potency is read from the fitted curve at half-maximal effect
# Outline: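 Luminescence from CellTiter-Glo (10 min, room temperature) measured KB-3-1 viability after 72 hr compound exposure at 37C. Cells were seeded at 500/well and tested in an 11-point series.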
# [9] = qHTS for ATAD5 Agonist screened against the NCATS CANVASS Library (AID 1347367);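 also: luciferase reporter driven by ATAD5 which rises upon DNA damage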
# Outline: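 HEK293T-ATAD5 luc reporter; 2000 cells/well; 5hr settle; cpd 11-pt qHTS; 16hr 37C 5% CO2 dark; viability by CellTiter-Fluor (AFC fluorescence); then luciferase luminescence, 30min RT.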
# [10] = MCF7 Cancer Cell Toxicity qHTS against the NCATS CANVASS Library (AID 1347369); also: potency is read from the fitted curve at half-maximal effect
# Outline: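 Cells seeded at 500/well, then compound pinned. Plates incubated 72 hr at 37C, 5% CO2. CellTiterGlo added; luminescence read.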
# [11] = qHTS for ATAD5 Antagonist screened against the NCATS CANVASS Library (AID 1347370); also: nearly all actives have a fitted effect of over 65% in size; also: potency is read from the fitted curve at half-maximal effect
# Outline: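 HEK293T cells with a stably integrated ATAD5-controlled luciferase reporter were exposed to compounds (11-pt) alongside 10 uM 5-fluorouridine as ATAD5 stabilizer for 16hr at 37C. Viability was read by CellTiter-Fluor fluorescence, then ATAD5 by luminescence.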
# [12] = molecular target: Nuclear receptor subfamily 1 group I member 3 (Homo sapiens) (UniProt Q14994); experiment: qHTS for Constitutive Androstane Receptor (CAR) Antagonist screened against the NCATS CANVASS Library (AID 1347372); also: potency is read from the fitted curve at half-maximal effect
# Chain of Nuclear receptor subfamily 1 group I member 3 (Homo sapiens) (Q14994 whole entry, looked up): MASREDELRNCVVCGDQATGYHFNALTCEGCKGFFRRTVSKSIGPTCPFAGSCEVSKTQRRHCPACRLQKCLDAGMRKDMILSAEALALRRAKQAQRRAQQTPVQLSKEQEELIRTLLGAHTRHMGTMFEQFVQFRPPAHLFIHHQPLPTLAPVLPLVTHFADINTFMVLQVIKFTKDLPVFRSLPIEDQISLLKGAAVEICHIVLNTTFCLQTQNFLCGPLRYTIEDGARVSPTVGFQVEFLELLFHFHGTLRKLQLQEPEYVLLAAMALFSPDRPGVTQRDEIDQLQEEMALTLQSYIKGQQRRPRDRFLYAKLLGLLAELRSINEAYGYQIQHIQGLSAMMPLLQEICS
# Outline: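 HepG2 cells stably carrying hCAR and CYP2B6-2.2kb luciferase reporter, 2500 cells/well, compound with 50 nM CITCO agonist for 24hr at 37C. ONE-Glo luminescence measured CAR activity; CellTiter-Fluor read viability.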
# [13] = qHTS for Hypoxia signaling pathway (HIF-1) agonists against the NCATS CANVASS Library (AID 1347375); also: potency is read from the fitted curve at half-maximal effect
# Outline: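 Inducers of HIF-1 signaling were detected in ME-180 cells bearing an HRE-driven beta-lactamase reporter after 17 h compound exposure. Activity came from CCF4-AM FRET emission ratio (460/530 nm) in qHTS format.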
# [14] = 10-beta competent E. coli microbial cell viability qHTS against the NCATS CANVASS Library (AID 1347376); also: series mostly up to about 46 µM
# Outline: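 Cytotoxicity toward competent E. coli is scored from cellular ATP content via BacTiter-Glo luminescence following overnight compound exposure at 37C, 5% CO2.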
# [15] = DH5-alpha competent E. coli microbial cell viability qHTS against the NCATS CANVASS Library (AID 1347377); conditions: outcome: dose series up to 46.1 µM
# Outline: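 Cell viability of competent DH5-alpha E. coli is scored from ATP content by luminescence. Cells sit overnight at 37C with compound across an 11-point concentration series.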
# [16] = Inflammasome Signaling qHTS Counterscreen: IL-1-beta AlphaLISA counterscreen against the NCATS CANVASS Library (AID 1347381);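 also: cell-free check with purified IL-1β in medium and no THP-1 cells; series mostly up to about 57 µM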
# Outline: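 To flag interference with the AlphaLISA read-out, a known amount of purified IL-1-beta (4 pg) replaced cell supernatant. Detection used anti-IL-1-beta acceptor beads, biotinylated antibody and streptavidin donor beads at room temperature.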
# [17] = Cytotoxicity qHTS for assessment of Hepg2 cells membrane integrity screened against the NCATS CANVASS Library (AID 1347387)
# Outline: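 Fluorescence proportional to lysed-cell number, from LDH leaking out of HepG2 cells exposed 5 hr at 37C to 0.59 nM - 46 uM compound (11-point qHTS), is measured after 10 min with CytoTox-ONE.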
# [18] = qHTS assay for small molecule disruptors of mitochondrial membrane potential screened against the NCATS CANVASS Library (AID 1347389); also: series mostly up to about 46 µM; nearly all actives have a fitted effect of over 60% in size
# Outline: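 Compounds tested in 11-point qHTS series on HepG2 cells for 1 hr; membrane-potential dye added for 30 min at 37C. Lower red-to-green ratio indicates loss of potential.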
# [19] = Redox Reaction Profiling qHTS: Assay Interference Panel against the NCATS CANVASS Library (AID 1347401)
# Outline: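 Compounds in 11-point series incubated with 5 uM resazurin and 200 uM DTT in 50 mM HEPES pH 7.3, 50 mM NaCl. Resorufin fluorescence (Ex 525/Em 598) read before and after 15 min in the dark.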
# [20] = qHTS for inhibitors of Rabies Virus screened against the NCATS CANVASS Library (AID 1347402; calls by dose curve; also: series mostly up to about 46 µM)
smiles,measurement,setting,value
CC(=O)OC[C@@H]1O[C@@H](n2ccc(=O)[nH]c2=O)[C@H](OC(C)=O)[C@H]1OC(C)=O,Potency,[1],inactive
same,Potency,[2],inactive
Oc1c(Cl)c(Cl)c(Cl)c(Cl)c1Cl,outcome,[3],inactive
same,max response,[4],19.6%
same,outcome,[5],inactive
same,Potency,[6],7.08 µM (active)
O=c1c(O)c(-c2ccc(O)c(O)c2)oc2c(O)c(O)cc(O)c12,Potency,[6],22.4 µM (active)
CO[C@H]1[C@@H](O)CC(OC2[C@@H](O)CC(OC3[C@@H](O)C[C@H](OC4CC[C@@]5(C)C(CCC6C5CC(O)[C@]5(C)[C@H](C7=CC(=O)OC7)CCC65O)C4)O[C@@H]3C)O[C@@H]2C)O[C@@H]1C (some centres undefined),Potency,[1],inactive
same,Potency,[2],inactive
CC(C)OC(=O)Nc1ccccc1,outcome,[3],inactive
same,max response,[4],-15.4%
same,outcome,[5],inactive
C=C1[C@@H](C)[C@H]2[C@H](Cc3ccccc3)NC(=O)[C@]23OC(=O)/C=C/[C@H](O)CCC[C@@H](C)C/C=C/[C@H]3[C@@H]1O,Potency,[7],9.35 µM (active)
same,Potency,[8],4.69 µM (active)
same,Potency,[9],inactive
same,Potency,[10],inactive
same,Potency,[11],inactive
same,Potency,[12],8.31 µM (active)
same,Potency,[13],inactive
same,outcome,[14],inactive
same,outcome,[15],inactive
same,outcome,[16],inactive
same,outcome,[17],inactive
same,Potency,[18],inactive
same,Potency,[19],inactive
same,outcome,[20],inactive
COc1ccc2c3c([nH]c2c1)C(C)=NCC3,Potency,[7],inactive
same,Potency,[8],inactive
same,Potency,[9],inactive
same,Potency,[10],inactive
same,Potency,[11],16.6 µM (active)
same,Potency,[12],inactive
same,Potency,[13],13.3 µM (active)
same,outcome,[14],inactive
same,outcome,[15],inactive
same,outcome,[16],inactive
same,outcome,[17],inactive
same,Potency,[18],inactive
same,Potency,[19],inactive
same,outcome,[20],inactive
COc1ccc2c(c1)[nH]c1c(C)nccc12,Potency,[7],38.2 µM (active)
same,Potency,[8],42.9 µM (active)
same,Potency,[9],inactive
same,Potency,[10],34 µM (active)
same,Potency,[11],2.41 µM (active)
same,Potency,[12],inactive
same,Potency,[13],inactive
same,outcome,[14],inactive
same,outcome,[15],inactive
same,outcome,[16],inactive
same,outcome,[17],inactive
same,Potency,[18],inactive
same,Potency,[19],inactive
same,outcome,[20],inactive
